# The supplement of paper PMC11624193, “Coupling cellular drug-target engagement to downstream pharmacology with CeTEAM” (Nature Communications, 2024)
# Values without a mark were called inactive.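 Rule for the calls: active = log2 fold change beyond 2 SD from the library mean after excluding viability outliers; inactive = within 2 SD.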
# Target: PARP1 L713F-nLuc biosensor (HCT116) (UniProt P09874)
# Test: PARP1 L713F-nLuc/akaLuc ratio relative to DMSO control (biosensor stabilization) (fold change); higher = more PARP1 biosensor stabilization (target engagement / stabilizer), active = hit call of the paper
# Conditions: stock concentration (mM; final µM = stock mM x 1): 10; 24 h
# PARP1 L713F-nLuc biosensor (HCT116), sequence (P09874 whole entry L713F, looked up): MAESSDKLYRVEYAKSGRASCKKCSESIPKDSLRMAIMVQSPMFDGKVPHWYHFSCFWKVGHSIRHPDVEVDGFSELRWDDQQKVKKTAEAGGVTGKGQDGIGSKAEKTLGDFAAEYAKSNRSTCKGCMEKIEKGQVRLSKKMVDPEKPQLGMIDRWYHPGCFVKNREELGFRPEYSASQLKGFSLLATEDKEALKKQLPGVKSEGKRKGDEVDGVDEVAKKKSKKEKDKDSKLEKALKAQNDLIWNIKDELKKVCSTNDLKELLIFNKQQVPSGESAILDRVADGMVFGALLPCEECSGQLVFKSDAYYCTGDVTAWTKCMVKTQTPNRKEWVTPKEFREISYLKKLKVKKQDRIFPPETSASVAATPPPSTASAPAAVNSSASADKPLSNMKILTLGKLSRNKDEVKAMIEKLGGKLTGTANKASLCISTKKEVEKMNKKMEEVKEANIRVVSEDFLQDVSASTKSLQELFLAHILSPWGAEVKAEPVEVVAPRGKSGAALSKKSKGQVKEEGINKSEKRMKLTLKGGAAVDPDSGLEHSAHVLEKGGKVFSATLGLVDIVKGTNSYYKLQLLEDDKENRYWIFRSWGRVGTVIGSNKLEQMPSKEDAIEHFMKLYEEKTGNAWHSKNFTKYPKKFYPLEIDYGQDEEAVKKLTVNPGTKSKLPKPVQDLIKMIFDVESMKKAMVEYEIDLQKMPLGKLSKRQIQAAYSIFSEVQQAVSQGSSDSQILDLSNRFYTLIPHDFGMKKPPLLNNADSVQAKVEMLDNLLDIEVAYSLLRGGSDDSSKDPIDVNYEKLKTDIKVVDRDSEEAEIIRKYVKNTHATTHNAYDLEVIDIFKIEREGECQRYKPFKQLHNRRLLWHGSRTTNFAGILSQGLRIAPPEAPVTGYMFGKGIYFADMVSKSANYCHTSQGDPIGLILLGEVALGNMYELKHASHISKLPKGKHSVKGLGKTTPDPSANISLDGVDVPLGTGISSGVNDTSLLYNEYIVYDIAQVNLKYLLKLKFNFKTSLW
row,SMILES,PARP1 L713F-nLuc/akaLuc ratio
1,O=C(c1ccc(C(=O)N2CCC(N3CCCC3)CC2)c(Nc2ccccc2)c1)N1CCC(N2CCCC2)CC1,0.936
2,N#CC[C@H](C1CCCC1)n1cc(-c2ncnc3[nH]ccc23)cn1 [Ruxolitinib (S enantiomer)],1.63
3,NC1(c2ccc(-c3nc4ccn5c(=O)[nH]nc5c4cc3-c3ccccc3)cc2)CCC1,0.79
4,COC(=O)c1ccc(N2CCN(C)CC2)c(NC(=O)c2cccc(OC)c2)c1,0.856
5,COCC(=O)Nc1cc(Sc2ccccc2)ccc1N=C(NC(=O)OC)NC(=O)OC [Febantel],1.6
6,Nc1nc2[nH]cnc2c(=S)[nH]1 [Thioguanine],1.03
7,COc1ccc(CN2CCC(c3ccc4nc(C(=O)N5CCN(Cc6ccc(C(F)(F)F)cc6)CC5)[nH]c4c3)CC2)cn1,0.348
8,Oc1cc(O)c2cc(O)c(-c3cc(O)c(O)c(O)c3)[o+]c2c1 [Delphinidin (chloride)],1.09
9,C=C(C)[C@@H](CC=C(C)C)C[C@@]12C[C@@H](CC=C(C)C)C(C)(C)[C@@](CC=C(C)C)(C(=O)C(C(=O)c3ccc(O)c(O)c3)=C1O)C2=O [Garcinol],0.631
10,O=C(/C=C\n1cnc(-c2cc(C(F)(F)F)cc(C(F)(F)F)c2)n1)NNc1ccccn1 [Verdinexor (KPT-335)],0.35
11,Nc1nc(N)c2nc(-c3cccc(O)c3)c(-c3cccc(O)c3)nc2n1,1.46
